Source: PubChem BioAssay AID2330 (Broad Institute, 2010)
Hit rate of the full screen: of about 37,000 compounds, about 2,800 (7.6%) were called active. Roughly 1% stayed inconclusive and do not appear here. For the sample, actives were picked, then their nearest neighbours and some compounds at random. Unmarked numbers belong to inactive results. Rule as the data show it: active = inhibition above about 80%; inconclusive = no clear call, values can overlap the other calls; inactive = below that.

Assay: NOMO-1 AML cell viability reduction, primary screen, STK33 inhibitor project, CellTiter-Glo luminescence (AID 2330)
Settings: NOMO-1 AML viability, 72 h, stronger effect = higher value, concentration not given here

Row | Compound | inhibition
1 | C[C@@H]1CCCCO[C@@H](CN(C)C)[C@@H](C)CN([C@H](C)CO)C(=O)c2cc(NC(=O)c3ccncc3)ccc2O1 | 17.5%
2 | Cc1cc(=O)oc2cc(OCc3cccc(F)c3)ccc12 | 25.5%
3 | COc1ccc(CN(C)C[C@H]2Oc3c(NC(=O)C4CC4)cccc3C(=O)N([C@@H](C)CO)C[C@H]2C)cc1 | -16.6%
4 | COC(=O)c1c(NC(=O)COc2ccc(C(C)C)c(C)c2)sc2c1CCC2 | -13.1%
5 | Cc1noc(C)c1S(=O)(=O)Nc1ccc2c(c1)C(=O)N([C@@H](C)CO)C[C@@H](C)[C@H](CN(C)Cc1ccc(-c3ccccc3)cc1)O2 | 20.3%
6 | O=C(CSc1nc(O)cc(=O)n1-c1ccccc1F)Nc1ccc(Cl)cc1Cl | 9.63%
7 | S=c1cc(-c2ccccc2)oc(-c2ccccc2)c1 | 61.2%
8 | CC(C)NC(=O)N(C)C[C@H]1Oc2ccc(NC(=O)Cn3cnnn3)cc2CC(=O)N([C@H](C)CO)C[C@H]1C | 36.1%
9 | CCn1c2ccccc2c2nnc(SCC(=O)O)nc21 | 11.8%
10 | N#Cc1c(NC(=O)CCn2cnc3ccccc3c2=O)sc2c1CCCC2 | 27.7%
11 | O=C1c2ccccc2S(=O)c2ccccc2S(=O)(=O)N1Cc1ccccc1 (stereo not drawn) | 117% (active)
12 | C=CC(=O)c1ccc2ccccc2c1 | 98.4% (active)
13 | C[C@H]1CN([C@@H](C)CO)C(=O)c2cc(NC(=O)Nc3ccc4c(c3)OCO4)ccc2O[C@@H]1CN(C)Cc1ccc(Oc2ccccc2)cc1 | 102% (active)
14 | Cc1cc(Cl)c(S(=O)(=O)Nc2ccc3c(c2)OCCO3)cc1OCC(N)=O | 20.2%
15 | Cc1ccnc(N)c1 | 6.37%
16 | CCCCCCc1ccc(O)cc1O | 108% (active)
17 | Cc1ccc2c(c1)CCCN2S(=O)(=O)c1cc(OCC(N)=O)c(C)cc1Cl | 93.4% (active)
18 | Cn1nnc2cc(C(=O)N(CCO)c3ccccc3)ccc21 | -5.36%
19 | COc1ccc(S(=O)(=O)N(C)C[C@H]2Oc3ccc(NS(C)(=O)=O)cc3C(=O)N([C@H](C)CO)C[C@H]2C)cc1 | -0.557%
20 | Cc1ccc(S(=O)(=O)Nc2cccc3c2O[C@H](CN(C)C(=O)Nc2ccc(C(F)(F)F)cc2)[C@@H](C)CN([C@@H](C)CO)C3=O)cc1 | -0.901%
21 | Cc1cc2c(=O)n(C)c(SCC(=O)c3cc4ccccc4o3)nc2s1 | -4.22%
22 | c1ccc2[nH]c(CSc3nc4ccccc4[nH]3)nc2c1 | 6.35%
23 | O=C1CC(c2ccccc2)C(=O)N1c1ccc(F)cc1 (stereo not drawn) | 22.5%
24 | COC(=O)c1ccc(C(=O)OC)c(NC(=O)COc2ccc(C)cc2)c1 | 13.3%
25 | CC(C)NC(=O)N(C)C[C@@H]1Oc2ccc(NC(=O)C3CCCCC3)cc2CC(=O)N([C@H](C)CO)C[C@@H]1C | 27.6%

Row | Compound | inhibition
26 | COc1ccc(S(=O)(=O)Nc2ccc3c(c2)C(=O)N([C@H](C)CO)C[C@H](C)[C@H](CN(C)Cc2ccc(C(F)(F)F)cc2)O3)cc1 | 51.7%
27 | Cc1noc(C)c1NC(=O)Nc1cccc2c1O[C@@H](CN(C)Cc1ccc3c(c1)OCO3)[C@@H](C)CN([C@@H](C)CO)C2=O | 13.5%
28 | CC(C)NC(=O)N(C)C[C@@H]1Oc2ccc(NS(=O)(=O)c3cn(C)cn3)cc2C(=O)N([C@@H](C)CO)C[C@@H]1C | 18.9%
29 | O=C1C2=C(Nc3ccccc3S(=O)(=O)C2c2ccc(Cl)cc2)c2ccccc21 (stereo not drawn) | 121% (active)
30 | C[C@@H]1CN([C@H](C)CO)C(=O)Cc2cc(NC(=O)Nc3ccc(C(F)(F)F)cc3)ccc2O[C@@H]1CN(C)S(=O)(=O)c1ccccc1 | 31.7%
31 | C[C@@H]1CN([C@@H](C)CO)C(=O)c2cc(NC(=O)Nc3ccccc3)ccc2O[C@H]1CN(C)S(=O)(=O)c1ccccc1 | -0.0629%
32 | CC1(C)CC[C@@]2(C(=O)O)C(C1)C1=CCC3[C@@]4(C)CC[C@H](O)C(C)(C)C4CC[C@@]3(C)[C@]1(C)C[C@H]2O (stereo partly drawn) | 108% (active)
33 | Cc1ccnc(NC(c2cccc(Br)c2)c2ccc3ccc(C)nc3c2O)c1 (stereo not drawn) | 126% (active)
34 | CCn1c(=O)cc(O)c2ccccc21 | 27.9%
35 | COc1ccc(S(=O)(=O)Nc2ccc3c(c2)CC(=O)N([C@@H](C)CO)C[C@@H](C)[C@@H](CN(C)C(=O)Nc2c(C)noc2C)O3)cc1 | -6.01%
36 | C[C@H](CO)N1C[C@H](C)[C@@H](CN(C)Cc2ccc(C(F)(F)F)cc2)Oc2c(NC(=O)NC3CCCCC3)cccc2C1=O | 83.9% (active)
37 | C[C@@H]1CN([C@@H](C)CO)C(=O)c2cc(NS(=O)(=O)c3ccccc3)ccc2O[C@H]1CN(C)CC1CC1 | -13.4%
38 | C[C@H]1CN([C@@H](C)CO)C(=O)c2cc(NS(=O)(=O)c3ccc(F)cc3)ccc2O[C@H]1CN(C)CC1CC1 | 16.3%
39 | Cc1ccc(S(=O)(=O)N(C)C[C@@H]2Oc3c(NC(=O)C4CCCCC4)cccc3C(=O)N([C@H](C)CO)C[C@H]2C)cc1 | 16.1%
40 | CC(C)NC(=O)N(C)C[C@H]1Oc2c(NS(=O)(=O)c3ccc(Cl)cc3)cccc2C(=O)N([C@@H](C)CO)C[C@H]1C | 12.1%
41 | C[C@H](CO)N1C[C@H](C)[C@@H](CN(C)Cc2ccccc2)Oc2ccc(NC(=O)Nc3ccc4c(c3)OCO4)cc2C1=O | 1.03%
42 | CC(C)NC(=O)Nc1ccc2c(c1)C(=O)N([C@H](C)CO)C[C@H](C)[C@@H](CN(C)S(C)(=O)=O)OCCCC[C@@H](C)O2 | 34%
43 | C[C@H](CO)N1C[C@H](C)[C@H](CN(C)C)Oc2c(NC(=O)C3CCOCC3)cccc2C1=O | -4.27%
44 | C[C@@H]1CN([C@H](C)CO)C(=O)c2cc(NC(=O)Nc3ccc4c(c3)OCO4)ccc2O[C@H]1CN(C)Cc1ccc(-c2ccccc2)cc1 | 113% (active)
45 | C[C@@H]1CN([C@H](C)CO)C(=O)Cc2cc(NC(=O)CCN3CCOCC3)ccc2O[C@@H]1CN(C)S(C)(=O)=O | 5.67%
46 | CC(=O)c1cccc(NC(=O)CN(C)S(=O)(=O)c2ccc3ccccc3c2)c1 | 19.7%
47 | C[C@@H]1CN([C@H](C)CO)C(=O)c2cc(NC(=O)Nc3ccccc3)ccc2O[C@H]1CN(C)Cc1ccc(Cl)c(Cl)c1 | -8.23%
48 | COc1ccc(NC(=O)Nc2ccc3c(c2)C(=O)N([C@@H](C)CO)C[C@H](C)[C@@H](CN(C)C(=O)NC2CCCCC2)O3)cc1 | -2.68%
49 | O=C(CSc1nnc(-c2ccccc2Cl)n1-c1ccccc1)Nc1ccc([N+](=O)[O-])cc1 | 18.6%
50 | CNC[C@H]1Oc2ccc(NS(=O)(=O)c3ccc(F)cc3)cc2CC(=O)N([C@H](C)CO)C[C@H]1C | -15.6%

Row | Compound | inhibition
51 | Cc1cc(C)n2nc(SCC(=O)Nc3ccccc3[N+](=O)[O-])nc2n1 | 4.39%
52 | C[C@@H]1CN([C@H](C)CO)C(=O)c2cccc(NS(C)(=O)=O)c2O[C@@H]1CN(C)C(=O)Nc1cccc2ccccc12 | -9.1%
53 | CC(C)(C)c1ccc(Cn2c(=N)n(CC(=O)O)c3ccccc32)cc1 | 31%
54 | C[C@@H]1CN([C@@H](C)CO)C(=O)Cc2cc(NC(=O)Nc3ccc4c(c3)OCO4)ccc2O[C@@H]1CN(C)C(=O)Nc1ccc2c(c1)OCO2 | 9.09%
55 | C[C@H]1CN([C@@H](C)CO)C(=O)c2cccc(NC(=O)CCCCCC(=O)Nc3ccccc3N)c2O[C@@H]1CN(C)S(=O)(=O)c1cn(C)cn1 | 5.62%
56 | CCn1c(SCC(=O)Nc2sc3c(c2C#N)CCCC3)nnc1-c1ccccc1O | -7.99%
57 | C[C@H]1CN([C@@H](C)CO)C(=O)Cc2cc(NC(=O)Cc3cn(C)c4ccccc34)ccc2O[C@H]1CN(C)Cc1ccccc1 | 7.92%
58 | CCOc1c(S(=O)(=O)NCc2cccnc2)ccc(Cl)c1Cl | -5.95%
59 | C[C@@H]1CN([C@H](C)CO)C(=O)c2cc(NC(=O)Nc3ccc(F)cc3)ccc2O[C@@H]1CN(C)Cc1ccc(Cl)c(Cl)c1 | 62.8%
60 | C[C@@H]1CN([C@H](C)CO)C(=O)Cc2cc(NC(=O)Cc3ccccc3)ccc2O[C@H]1CN(C)Cc1ccc(Oc2ccccc2)cc1 | 13.7%
61 | COC(=O)Nc1nc2ccc(Sc3ccccc3)cc2[nH]1 | 114% (active)
62 | CC1(C)CC[C@]2(C(=O)O)CC[C@]3(C)C(=CCC4[C@@]5(C)CC[C@H](OC6O[C@H](CO)[C@@H](O)[C@H](O[C@@H]7O[C@H](CO)[C@@H](O)[C@H](O)[C@H]7O)[C@H]6O)C(C)(C)C5CC[C@]43C)[C@@H]2C1 (stereo partly drawn) | 119% (active)
63 | Cc1ccc(S(=O)(=O)N(C)CC(=O)Nc2ccc(C#N)cc2)cc1 | -13.1%
64 | C[C@H]1CN([C@@H](C)CO)C(=O)Cc2cc(NC(=O)Nc3ccc4c(c3)OCO4)ccc2O[C@H]1CN(C)CC1CC1 | 11.8%
65 | Cc1ccc(S(=O)(=O)N(C)C[C@@H]2Oc3c(NS(=O)(=O)c4ccc(F)cc4)cccc3C(=O)N([C@@H](C)CO)C[C@H]2C)cc1 | -7.97%
66 | C[C@@H]1CN([C@H](C)CO)C(=O)Cc2cc(NC(=O)CCN3CCOCC3)ccc2O[C@H]1CN(C)C | 13.7%
67 | C[C@@H]1CCCCO[C@H](CN(C)Cc2ccccc2)[C@@H](C)CN([C@H](C)CO)C(=O)c2cc(NS(=O)(=O)c3ccc(Cl)cc3)ccc2O1 | 40.5%
68 | CC(=O)N[C@@H](C(=O)O[C@H]1CCC(C)(C)[C@@H]2CCC3=C(COC3=O)[C@@]12C)C(C)C | 25.2%
69 | C[C@H](CO)N1C[C@H](C)[C@H](CN(C)Cc2ccc(-c3ccccc3)cc2)Oc2ccc(NS(=O)(=O)c3ccccc3)cc2C1=O | 93.2% (active)
70 | O=c1n(Cc2ccccc2)c2ccccc2n1Cc1ccccc1 | 23%
71 | O=C(CN1C(=O)c2ccccc2S1(=O)=O)Nc1ccc(F)c(F)c1 | 36.7%
72 | C=CCNc1nc(C)nc(OC)n1 | -5.74%
73 | COc1cccc2cc(C(=O)C3C(=O)C(=O)N(CCN4CCOCC4)C3c3ccc(F)cc3)oc12 (stereo not drawn) | -8.3%
